Rows were chosen to be rich in hits. Some 2.7% of all compounds tested hit in one or more screens of this group.
HIF-2a block = inhibitors of HIF-2a; 786-0 RCC cells HIF-2a reporter, luciferase luminescence, overnight; inhibition, % at 18.8 µM; actives 0.72% (n = 360,000); AID 624352;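 active = inhibition of the luminescence signal of 40% or more relative to plate controls, in a single-dose primary screen at 18.75 µM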
TRPM1 prom inh = inhibitors of MITF-driven TRPM1 promoter in melanoma cells; actives 0.83% (n = 330,000); inhibition, % at 12.5 µM; SK-MEL-5 TRPM1 promoter luciferase, 24 h;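 active = mean inhibition across replicates of 60% or more, whatever share of single replicates reaches that level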
Shn3 inh set2 = reduces Shn3 3'UTR luciferase signal in osteoblasts; actives 0.52% (n = 360,000); AID 588674; Clone20 osteoblast Shn3 3'UTR firefly luciferase, 24 h; inhibition, % at 12.5 µM;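 active = mean inhibition of at least 75% with every replicate also reaching 75%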
KKLEB tox = counter-screen for CF NF-kB inhibitors: cytotoxicity | KKLEB CF airway cells viability, ATPlite luminescence, overnight; active compounds read low; cells stimulated with P. aeruginosa culture filtrate | activity change (cytotoxicity), % at 5 µM | actives 0.36% (n = 360,000) | AID 602141;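 active = corrected activity change at or below -50% at 5 µM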
CF NFkB inh = blocks PAF-induced NF-kB reporter in cystic fibrosis cells. KKLEB NF-kB-GFP reporter, GFP fluorescence overnight. inhibition, % at 5 µM. actives 0.86% (n = 360,000). AID 588850;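 active = at least 50% inhibition at 5 µM, scaled per plate between neutral and stimulator controls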;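 also: PAF is a Pseudomonas aeruginosa culture filtrate used as stimulus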
Peg3 prom inh = inhibitors of Peg3 promoter | HeLa PEG-Prom luciferase reporter, luminescence, overnight | inhibition, % at 20 µM | actives 1.7% (n = 360,000) | AID 588405;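 active = inhibition of at least 50% at 20 µM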
Of the large screens only hits and unclear results are named; the others gave an inactive call.

Oc1ccc(C2C[C@H]3CC[C@@H]2C3)cc1O (stereo partly specified)	HIF-2a block 55
CC1(C)Cc2nc(-c3ccccc3)nc(SCC(=O)N3CCCC3)c2CO1	none
CC(C)(C)c1ccc(C(=O)Nc2nnc(SCC(=O)NCC3CCCO3)s2)cc1 (stereo unspecified)	KKLEB tox -62.1
CC(/C=C1\SC(=S)N(CC(=O)O)C1=O)=C\c1ccccc1	none
CCOC(=O)c1ccc2ncc(C(=O)OCC)c(NCCN3CCOCC3)c2c1	none
O=C(Nc1nc2c(s1)CCCC2)c1ccc(S(=O)(=O)N2CCCc3ccccc32)cc1	none
CCN1CCN(c2ccc(S(=O)(=O)N3CCCCC3)cc2NC(=O)/C=C/c2cc(OC)ccc2OC)CC1	Peg3 prom inh 101
Cc1ccsc1-c1nc(C(N)=O)c2[nH]c(=O)n(-c3ccc(Cl)cc3)c2n1	Peg3 prom inh 76
COC(=O)c1c[nH]c2c1-c1cc(C(=O)OCc3ccccc3)n(S(=O)(=O)c3ccc(C)cc3)c1C(=O)C2=O	TRPM1 prom inh 112, CF NFkB inh 86, Peg3 prom inh 82
Clc1nc(-c2ccccc2)c2ccccc2n1	none
CC(=O)N(C1=C(N2CCOCC2)C(=O)c2ccccc2C1=O)c1ccc(C(=O)O)cc1	HIF-2a block 64 (no result: Shn3 inh set2)
CCC(=O)Nc1cc(SCCO)cc([N+](=O)[O-])c1	none
CC(C)c1ccc(NC(=O)Nc2nc(C(N)C(C)C)cs2)cc1 (stereo unspecified)	Peg3 prom inh 95.8 (no result: TRPM1 prom inh)
c1cc2cc(CNc3nc(NCC4CC4)nc4ccsc34)ccc2o1	none (no result: TRPM1 prom inh)
COc1ccc2[nH]c3c(c2c1)CCN1C(=O)C(CC(=O)NCCc2ccccn2)C[C@H](C(=O)N2CCCCC2)[C@@]31CCc1ccccc1 (stereo partly specified)	none
CCOC(=O)c1ccc(Nc2cc(C)nc(N3CCOCC3)n2)cc1	Peg3 prom inh 55
Cc1cc(C)c(CN2CCN(C(=O)Cn3ccc(N)nc3=O)CC2)c(C)c1	none
O=C(CCc1nnc(-c2ccc(-c3ccccc3)cc2)o1)NCCc1ccccn1	HIF-2a block 40
O=c1cc(-c2ccc(O)c(O)c2)oc2ccc3ccccc3c12	TRPM1 prom inh 88
COc1cccc(/C=C2\SC(=S)N(CCC(=O)NCCc3ccc(O)cc3)C2=O)c1	Peg3 prom inh 95.4
CC12CNCC(C)(CN(C(c3ccccc3)c3ccccc3)C1)C2	Peg3 prom inh 81
Cc1cc(C(=O)Nc2cnc3ccccc3c2)ccc1[N+](=O)[O-]	none
O=C(N/N=C/c1coc2ccccc2c1=O)c1ccccc1	none
O=C(Oc1ccc(Br)cc1C(=O)/C=C/c1ccccc1F)c1ccco1	Peg3 prom inh 50
CC(C)(C)NC(=O)NC(=O)CN1CCN(c2ccc(O)cc2)CC1	Shn3 inh set2 87
CC(=O)Nc1cc(-c2ccc(N(C)C)cc2)cn2c(-c3ccc(F)cc3)cnc12	none (no result: TRPM1 prom inh)
Cc1ccc(NS(=O)(=O)c2cc(-c3n[nH]c(=O)c4ccccc34)ccc2C)cc1	Peg3 prom inh 62
CCOCCn1ccc2c(OCC(=O)Nc3ccc(OC)cc3OC)cccc2c1=O	Peg3 prom inh 52
Cc1ccc(C(OCC(O)CNCc2ccc(F)cc2)c2ccccc2)cc1 (stereo unspecified)	Peg3 prom inh 100
NNC(=O)c1[nH]c2ccc([N+](=O)[O-])cc2c1-c1ccccc1	none (no result: TRPM1 prom inh)
NC(Cc1ccc(C(F)(F)F)cc1)c1csc(NC(=O)Nc2ccccc2Cc2ccccc2)n1 (stereo unspecified)	KKLEB tox -92, CF NFkB inh 92, Peg3 prom inh 118 (no result: TRPM1 prom inh)
O=S(=O)(Nc1cccc2ccccc12)c1cccs1	none
COc1ccc2c(C)cc(SCC(=O)Nc3ccc(Cl)cn3)nc2c1	KKLEB tox -52, CF NFkB inh 52
COc1ccc(NC(=O)CN2C(=O)NC(c3ccccc3)(c3ccccc3)C2=O)cc1	none
O=C(CN1CC(=O)Oc2ccccc21)OCC(=O)c1ccccc1	KKLEB tox -59, CF NFkB inh 50, Peg3 prom inh 59
COc1ccccc1CNc1nc(NCc2ccccc2OC)c2sccc2n1	Shn3 inh set2 86.5, Peg3 prom inh 58.3 (no result: TRPM1 prom inh)
CC1=C(C(=O)N(C)C)CC(CC(=O)NC2CCCC2)C(=O)N1CCCN1CCCC1=O (stereo unspecified)	none (no result: TRPM1 prom inh)
COc1ccccc1-c1csc(C(O)c2ccc(F)cc2)n1 (stereo unspecified)	none (no result: TRPM1 prom inh)
c1ccc(-c2noc(-c3ccc4ccccc4c3)n2)nc1	HIF-2a block 88, TRPM1 prom inh 79, Shn3 inh set2 89, KKLEB tox -91, Peg3 prom inh 87
COc1ccc(/C=N/n2cnc3c([nH]c4ccc(C)cc43)c2=O)cc1CN1CCCC1	TRPM1 prom inh 82.5, Peg3 prom inh 76.8
Cc1cc(C)c(S(=O)(=O)/N=C2\C=C(Nc3ccc(C(=O)O)cc3)C(=O)c3ccccc32)c(C)c1	TRPM1 prom inh 78, KKLEB tox -63, CF NFkB inh 91, Peg3 prom inh 103
Cc1cc(-n2c(C)cc(C(=O)CSc3nncn3C(C)C)c2C)no1	none
COCCNC(=O)C1(C)CCCN(C(=O)c2ccco2)C1 (stereo unspecified)	none (no result: TRPM1 prom inh)
COc1ccc(CN2C[C@@H](CO)O[C@@H](n3cnc4c(NCCO)ncnc43)C2)cc1	none (no result: TRPM1 prom inh)
COc1cc(-c2cnc3c(NC=O)cc(-c4ccsc4)cn23)cc(OC)c1OC	Peg3 prom inh 76 (no result: TRPM1 prom inh)
CSc1nc(N)nc2c1ncn2CC(=O)N1CCN(Cc2c(C)cc(C)cc2C)CC1	Shn3 inh set2 89
Cc1ccc(NC(=O)Nc2nnc(CSCCOc3ccc(Cl)cc3)s2)cc1	none
CCn1c(SCC(N)=O)nc2cc(S(=O)(=O)N3CCOCC3)ccc21	none
COc1cccc(C(O)c2nc(/C=C/c3ccccc3)cs2)c1 (stereo unspecified)	none (no result: TRPM1 prom inh)
CN(C)CCNC(=O)c1ccc(Sc2ccc(Br)cc2)c([N+](=O)[O-])c1	Peg3 prom inh 94
CCN(CC)CCNc1ncnc2c1sc1nc(N3CCOCC3)c3c(c12)CCCC3	TRPM1 prom inh 77, Peg3 prom inh 100
COc1ccc(-c2cc(NC=O)c3ncc(-c4ccc(OC)c(OC)c4)n3c2)cc1OC	Peg3 prom inh 58 (no result: TRPM1 prom inh)
